Experimental data from ChEMBL document CHEMBL1961873, “Compounds: GSK PKIS; Assays: Nanosyn kinase panel” (2012).

What was measured:
[1] = target: Sphingosine kinase 1 (Homo sapiens) (UniProt Q9NYA1); conditions: at 1 µM;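 further: mean SPHK1 inhibition value reported from the GSK PKIS kinase panel screen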
[2] = target: T1, Sphingosine kinase 2 (Homo sapiens) (UniProt Q9NRA0); conditions: at 0.1 µM
T1 sequence (whole entry): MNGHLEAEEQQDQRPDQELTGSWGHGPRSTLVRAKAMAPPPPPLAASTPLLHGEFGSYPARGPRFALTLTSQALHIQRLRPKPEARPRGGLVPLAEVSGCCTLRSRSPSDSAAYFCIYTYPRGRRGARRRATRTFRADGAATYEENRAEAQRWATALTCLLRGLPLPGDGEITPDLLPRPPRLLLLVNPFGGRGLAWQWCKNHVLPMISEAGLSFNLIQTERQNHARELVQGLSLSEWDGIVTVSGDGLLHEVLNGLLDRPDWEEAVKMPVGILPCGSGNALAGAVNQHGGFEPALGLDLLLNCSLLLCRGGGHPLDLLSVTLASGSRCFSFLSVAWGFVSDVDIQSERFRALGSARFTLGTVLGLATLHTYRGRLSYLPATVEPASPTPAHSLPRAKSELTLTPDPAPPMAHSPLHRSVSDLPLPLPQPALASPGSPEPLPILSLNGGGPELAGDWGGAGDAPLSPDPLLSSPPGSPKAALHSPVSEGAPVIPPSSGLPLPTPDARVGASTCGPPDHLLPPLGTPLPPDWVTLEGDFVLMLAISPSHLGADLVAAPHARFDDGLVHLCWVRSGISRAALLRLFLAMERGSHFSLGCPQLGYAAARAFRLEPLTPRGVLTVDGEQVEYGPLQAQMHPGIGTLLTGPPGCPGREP

[3] = target: T1, Sphingosine kinase 2 (Homo sapiens); conditions: at 1 µM
[4] = target: Casein kinase II subunit alpha (Homo sapiens) (UniProt P68400); conditions: at 0.1 µM
Casein kinase II subunit alpha (Homo sapiens), sequence (P68400 whole entry, looked up): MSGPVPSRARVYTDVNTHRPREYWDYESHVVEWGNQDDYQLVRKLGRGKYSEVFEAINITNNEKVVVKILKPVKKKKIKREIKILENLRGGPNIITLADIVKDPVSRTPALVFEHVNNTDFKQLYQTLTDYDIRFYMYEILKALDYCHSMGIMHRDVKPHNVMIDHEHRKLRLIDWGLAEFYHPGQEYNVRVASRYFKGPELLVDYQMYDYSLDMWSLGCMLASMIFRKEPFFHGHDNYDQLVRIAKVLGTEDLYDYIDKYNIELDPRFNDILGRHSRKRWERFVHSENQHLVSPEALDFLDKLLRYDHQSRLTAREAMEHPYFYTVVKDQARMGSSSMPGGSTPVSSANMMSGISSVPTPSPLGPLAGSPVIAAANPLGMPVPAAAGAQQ

[5] = target: Casein kinase II subunit alpha (Homo sapiens) (UniProt P68400); conditions: at 1 µM
[6] = target: T2, Inhibitor of nuclear factor kappa-B kinase subunit alpha (Homo sapiens) (UniProt O15111); conditions: at 0.1 µM
T2 sequence (whole entry): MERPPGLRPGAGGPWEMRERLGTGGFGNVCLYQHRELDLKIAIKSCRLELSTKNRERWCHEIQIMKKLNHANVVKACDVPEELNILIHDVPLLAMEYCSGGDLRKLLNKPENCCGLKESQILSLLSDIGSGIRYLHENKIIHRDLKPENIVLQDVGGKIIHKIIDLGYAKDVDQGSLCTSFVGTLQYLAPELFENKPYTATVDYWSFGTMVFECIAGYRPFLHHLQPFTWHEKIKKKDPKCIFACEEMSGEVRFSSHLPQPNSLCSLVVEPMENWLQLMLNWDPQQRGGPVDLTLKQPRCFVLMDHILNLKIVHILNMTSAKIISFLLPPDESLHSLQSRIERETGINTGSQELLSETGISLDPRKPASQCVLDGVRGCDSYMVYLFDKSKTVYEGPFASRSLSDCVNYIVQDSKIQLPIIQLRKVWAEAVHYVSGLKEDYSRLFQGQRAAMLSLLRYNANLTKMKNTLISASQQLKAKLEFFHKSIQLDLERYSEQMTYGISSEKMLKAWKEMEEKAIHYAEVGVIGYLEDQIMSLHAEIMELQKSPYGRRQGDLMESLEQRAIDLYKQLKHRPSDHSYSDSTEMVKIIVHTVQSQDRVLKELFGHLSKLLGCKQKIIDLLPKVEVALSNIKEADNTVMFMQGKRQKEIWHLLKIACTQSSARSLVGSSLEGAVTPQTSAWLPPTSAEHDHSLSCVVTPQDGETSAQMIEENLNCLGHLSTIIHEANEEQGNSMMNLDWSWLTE

[7] = target: T2, Inhibitor of nuclear factor kappa-B kinase subunit alpha (Homo sapiens); conditions: at 1 µM
[8] = target: T3, Inhibitor of nuclear factor kappa-B kinase subunit beta (Homo sapiens) (UniProt O14920); conditions: at 0.1 µM
T3 sequence (whole entry): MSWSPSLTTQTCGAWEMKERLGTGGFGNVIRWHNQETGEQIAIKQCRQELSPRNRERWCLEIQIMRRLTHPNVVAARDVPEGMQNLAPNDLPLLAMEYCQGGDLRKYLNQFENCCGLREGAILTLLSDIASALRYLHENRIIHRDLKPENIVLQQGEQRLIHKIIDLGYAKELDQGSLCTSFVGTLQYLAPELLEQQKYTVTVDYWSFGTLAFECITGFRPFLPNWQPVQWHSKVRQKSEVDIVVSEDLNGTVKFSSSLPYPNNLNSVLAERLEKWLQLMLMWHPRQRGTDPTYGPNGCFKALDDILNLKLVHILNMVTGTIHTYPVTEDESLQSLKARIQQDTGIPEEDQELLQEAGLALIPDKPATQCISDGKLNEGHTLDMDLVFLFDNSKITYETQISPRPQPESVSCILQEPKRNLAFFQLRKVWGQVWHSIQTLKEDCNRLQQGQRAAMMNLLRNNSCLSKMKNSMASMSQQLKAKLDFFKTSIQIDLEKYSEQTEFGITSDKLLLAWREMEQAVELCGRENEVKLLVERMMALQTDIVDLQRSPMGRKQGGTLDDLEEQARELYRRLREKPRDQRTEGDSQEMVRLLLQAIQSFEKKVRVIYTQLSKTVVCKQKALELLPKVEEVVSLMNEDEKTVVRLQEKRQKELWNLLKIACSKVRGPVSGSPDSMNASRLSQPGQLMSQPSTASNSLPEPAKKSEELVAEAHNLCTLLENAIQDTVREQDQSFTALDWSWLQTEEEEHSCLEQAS

[9] = target: T3, Inhibitor of nuclear factor kappa-B kinase subunit beta (Homo sapiens); conditions: at 1 µM
[10] = target: T4, Inhibitor of nuclear factor kappa-B kinase subunit epsilon (Homo sapiens) (UniProt Q14164); conditions: at 0.1 µM
T4 sequence (whole entry): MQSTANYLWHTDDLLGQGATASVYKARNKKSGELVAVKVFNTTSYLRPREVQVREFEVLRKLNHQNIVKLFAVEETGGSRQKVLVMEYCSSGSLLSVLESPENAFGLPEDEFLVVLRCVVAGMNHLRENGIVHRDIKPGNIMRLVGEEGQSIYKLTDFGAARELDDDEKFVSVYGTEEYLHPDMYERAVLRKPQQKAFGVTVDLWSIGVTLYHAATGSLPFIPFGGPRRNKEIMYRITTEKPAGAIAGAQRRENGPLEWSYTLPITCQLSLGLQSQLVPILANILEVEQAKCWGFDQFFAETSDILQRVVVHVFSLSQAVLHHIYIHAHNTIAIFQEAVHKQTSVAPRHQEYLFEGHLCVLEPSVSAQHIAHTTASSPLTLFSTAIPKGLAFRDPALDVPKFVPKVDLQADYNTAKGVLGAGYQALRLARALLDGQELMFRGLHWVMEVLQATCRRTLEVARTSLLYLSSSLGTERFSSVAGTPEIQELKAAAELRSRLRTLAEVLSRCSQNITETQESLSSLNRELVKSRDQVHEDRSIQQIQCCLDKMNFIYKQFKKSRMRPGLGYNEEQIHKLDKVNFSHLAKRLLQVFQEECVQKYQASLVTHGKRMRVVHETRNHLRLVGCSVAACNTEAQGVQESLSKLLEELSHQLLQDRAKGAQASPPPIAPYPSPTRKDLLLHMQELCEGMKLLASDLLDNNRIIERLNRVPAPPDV

[11] = target: T4, Inhibitor of nuclear factor kappa-B kinase subunit epsilon (Homo sapiens); conditions: at 1 µM
[12] = target: T5, Serine/threonine-protein kinase Nek1 (Homo sapiens) (UniProt Q96PY6); conditions: at 0.1 µM
T5 sequence (whole entry): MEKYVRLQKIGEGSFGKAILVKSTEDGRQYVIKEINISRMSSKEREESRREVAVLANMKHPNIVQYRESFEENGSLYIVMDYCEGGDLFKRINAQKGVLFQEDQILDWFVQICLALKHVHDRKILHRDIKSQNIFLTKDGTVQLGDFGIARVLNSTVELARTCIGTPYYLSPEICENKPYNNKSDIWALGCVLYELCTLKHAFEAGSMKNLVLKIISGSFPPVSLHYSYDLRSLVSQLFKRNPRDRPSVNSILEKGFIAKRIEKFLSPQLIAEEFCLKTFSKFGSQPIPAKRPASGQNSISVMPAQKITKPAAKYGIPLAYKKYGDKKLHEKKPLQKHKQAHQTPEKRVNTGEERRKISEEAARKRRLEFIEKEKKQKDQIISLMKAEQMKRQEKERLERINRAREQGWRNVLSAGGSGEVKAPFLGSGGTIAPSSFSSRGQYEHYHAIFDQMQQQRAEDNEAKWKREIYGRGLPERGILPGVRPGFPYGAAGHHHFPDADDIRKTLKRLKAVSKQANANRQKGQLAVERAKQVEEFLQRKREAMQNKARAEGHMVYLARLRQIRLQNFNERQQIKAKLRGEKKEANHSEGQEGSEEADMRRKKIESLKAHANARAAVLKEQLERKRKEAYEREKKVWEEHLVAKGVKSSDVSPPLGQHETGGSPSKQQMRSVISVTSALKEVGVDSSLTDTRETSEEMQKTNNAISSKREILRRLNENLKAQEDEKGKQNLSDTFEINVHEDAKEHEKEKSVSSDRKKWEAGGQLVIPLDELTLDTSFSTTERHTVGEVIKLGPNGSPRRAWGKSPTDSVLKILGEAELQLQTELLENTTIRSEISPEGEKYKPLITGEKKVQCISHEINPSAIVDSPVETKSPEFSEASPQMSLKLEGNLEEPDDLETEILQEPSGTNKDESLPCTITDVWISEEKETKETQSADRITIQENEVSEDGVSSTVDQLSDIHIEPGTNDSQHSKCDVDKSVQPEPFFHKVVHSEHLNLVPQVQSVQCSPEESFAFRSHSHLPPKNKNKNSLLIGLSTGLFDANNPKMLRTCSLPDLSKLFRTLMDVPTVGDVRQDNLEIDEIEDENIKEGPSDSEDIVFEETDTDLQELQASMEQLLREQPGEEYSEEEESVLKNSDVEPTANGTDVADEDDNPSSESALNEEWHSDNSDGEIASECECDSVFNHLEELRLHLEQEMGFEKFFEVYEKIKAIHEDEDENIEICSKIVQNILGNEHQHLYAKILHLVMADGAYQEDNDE

[13] = target: T5, Serine/threonine-protein kinase Nek1 (Homo sapiens); conditions: at 1 µM
[14] = target: T6, Serine/threonine-protein kinase Nek2 (Homo sapiens) (UniProt P51955); conditions: at 0.1 µM
T6 sequence (whole entry): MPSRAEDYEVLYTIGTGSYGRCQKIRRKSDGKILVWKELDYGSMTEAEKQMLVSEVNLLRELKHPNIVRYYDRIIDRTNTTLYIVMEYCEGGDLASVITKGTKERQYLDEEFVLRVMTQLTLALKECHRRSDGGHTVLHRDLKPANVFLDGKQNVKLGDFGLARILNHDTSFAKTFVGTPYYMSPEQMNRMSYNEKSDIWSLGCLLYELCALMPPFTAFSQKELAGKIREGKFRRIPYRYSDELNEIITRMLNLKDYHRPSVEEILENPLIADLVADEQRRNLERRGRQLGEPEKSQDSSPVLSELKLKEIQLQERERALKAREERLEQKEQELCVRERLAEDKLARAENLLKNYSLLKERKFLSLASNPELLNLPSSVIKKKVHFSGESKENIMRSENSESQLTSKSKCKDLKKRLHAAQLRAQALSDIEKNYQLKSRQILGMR

[15] = target: T6, Serine/threonine-protein kinase Nek2 (Homo sapiens); conditions: at 1 µM
[16] = target: Serine/threonine-protein kinase Nek6 (Homo sapiens) (UniProt Q9HC98); conditions: at 0.1 µM
Serine/threonine-protein kinase Nek6 (Homo sapiens), sequence (Q9HC98 whole entry): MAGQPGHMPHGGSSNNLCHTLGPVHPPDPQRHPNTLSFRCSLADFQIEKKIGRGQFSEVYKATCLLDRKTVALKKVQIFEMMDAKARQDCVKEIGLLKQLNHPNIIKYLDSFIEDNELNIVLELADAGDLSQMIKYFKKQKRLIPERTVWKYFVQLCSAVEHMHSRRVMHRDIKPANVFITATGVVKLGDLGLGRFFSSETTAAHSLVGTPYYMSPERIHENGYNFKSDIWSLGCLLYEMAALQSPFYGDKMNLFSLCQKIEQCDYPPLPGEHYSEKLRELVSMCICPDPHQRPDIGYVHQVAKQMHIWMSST

[17] = target: Serine/threonine-protein kinase Nek6 (Homo sapiens) (UniProt Q9HC98); conditions: at 1 µM
[18] = target: Serine/threonine-protein kinase Nek7 (Homo sapiens) (UniProt Q8TDX7); conditions: at 0.1 µM
Serine/threonine-protein kinase Nek7 (Homo sapiens), sequence (Q8TDX7 whole entry, looked up): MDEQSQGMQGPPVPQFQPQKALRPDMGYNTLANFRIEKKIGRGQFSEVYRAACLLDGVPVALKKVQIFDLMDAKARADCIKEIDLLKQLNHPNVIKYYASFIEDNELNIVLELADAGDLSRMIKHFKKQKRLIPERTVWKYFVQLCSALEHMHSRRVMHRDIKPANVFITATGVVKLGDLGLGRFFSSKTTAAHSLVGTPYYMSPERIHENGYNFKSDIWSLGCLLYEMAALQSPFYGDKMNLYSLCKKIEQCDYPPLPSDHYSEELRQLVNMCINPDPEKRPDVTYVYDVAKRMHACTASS

[19] = target: Serine/threonine-protein kinase Nek7 (Homo sapiens) (UniProt Q8TDX7); conditions: at 1 µM
[20] = target: T7, Serine/threonine-protein kinase Nek9 (Homo sapiens) (UniProt Q8TD19); conditions: at 0.1 µM;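 further: reported value is the mean percent inhibition of NEK9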
T7 sequence (whole entry): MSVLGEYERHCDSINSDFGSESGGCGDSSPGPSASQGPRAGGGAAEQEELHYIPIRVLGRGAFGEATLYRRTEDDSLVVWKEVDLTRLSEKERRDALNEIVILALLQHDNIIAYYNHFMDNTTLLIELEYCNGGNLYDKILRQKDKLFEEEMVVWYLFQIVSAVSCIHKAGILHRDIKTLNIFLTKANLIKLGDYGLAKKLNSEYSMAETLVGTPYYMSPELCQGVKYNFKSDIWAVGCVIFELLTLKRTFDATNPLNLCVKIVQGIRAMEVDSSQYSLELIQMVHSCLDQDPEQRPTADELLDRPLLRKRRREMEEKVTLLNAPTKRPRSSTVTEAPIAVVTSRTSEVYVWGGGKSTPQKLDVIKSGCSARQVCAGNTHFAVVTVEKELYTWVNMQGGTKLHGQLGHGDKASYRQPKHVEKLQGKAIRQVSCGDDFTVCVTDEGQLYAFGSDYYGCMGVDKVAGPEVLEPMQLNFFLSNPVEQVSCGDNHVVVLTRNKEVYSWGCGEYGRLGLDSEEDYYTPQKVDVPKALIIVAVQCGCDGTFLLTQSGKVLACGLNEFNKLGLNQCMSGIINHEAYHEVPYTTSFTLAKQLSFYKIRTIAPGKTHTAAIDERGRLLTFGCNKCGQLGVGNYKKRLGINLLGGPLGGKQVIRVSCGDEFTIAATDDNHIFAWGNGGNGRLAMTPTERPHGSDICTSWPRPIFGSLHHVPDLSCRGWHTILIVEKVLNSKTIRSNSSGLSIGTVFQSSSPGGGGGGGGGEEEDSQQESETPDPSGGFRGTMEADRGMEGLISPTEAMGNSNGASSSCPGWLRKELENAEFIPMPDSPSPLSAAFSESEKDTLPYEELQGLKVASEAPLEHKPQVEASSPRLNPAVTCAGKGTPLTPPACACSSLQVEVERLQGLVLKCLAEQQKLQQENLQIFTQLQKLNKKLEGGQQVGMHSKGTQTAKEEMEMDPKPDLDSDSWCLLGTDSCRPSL

Sphingosine kinase 1 (Homo sapiens), sequence (Q9NYA1 whole entry): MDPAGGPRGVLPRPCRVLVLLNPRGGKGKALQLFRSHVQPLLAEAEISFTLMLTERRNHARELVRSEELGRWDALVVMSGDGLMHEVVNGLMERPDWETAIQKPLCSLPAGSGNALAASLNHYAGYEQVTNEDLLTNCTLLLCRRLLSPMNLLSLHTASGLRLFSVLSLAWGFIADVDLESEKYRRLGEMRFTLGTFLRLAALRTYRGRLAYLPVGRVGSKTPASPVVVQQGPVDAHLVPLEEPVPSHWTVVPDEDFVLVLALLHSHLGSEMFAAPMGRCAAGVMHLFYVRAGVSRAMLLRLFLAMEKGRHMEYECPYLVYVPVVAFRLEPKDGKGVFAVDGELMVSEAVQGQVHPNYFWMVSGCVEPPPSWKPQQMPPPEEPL

Compound | inhibition [1] | inhibition [2] | inhibition [3] | inhibition [4] | inhibition [5] | inhibition [6] | inhibition [7] | inhibition [8] | inhibition [9] | inhibition [10] | inhibition [11] | inhibition [12] | inhibition [13] | inhibition [14] | inhibition [15] | inhibition [16] | inhibition [17] | inhibition [18] | inhibition [19] | inhibition [20]
CN1CCN(C(=O)c2ccc(NC(=O)Nc3ccc(N(C)c4ccnc(Nc5ccc(CS(C)(=O)=O)cc5)n4)cc3)cc2)CC1 | 2.73% | 0% | -0.74% | 7.1% | 2.55% | 3.61% | 9.53% | 3.95% | 5.76% | 4.12% | 14.2% | 5.21% | 29.1% | 2.78% | 3.14% | 1.8% | -1.02% | 2.05% | 5.08% | 6.54%
c1ccc(Cc2nc3ccc(Nc4ncnc5ccccc45)cc3[nH]2)cc1 | -0.48% | 0.11% | -0.64% | 3.02% | 9.95% | -0.9% | 6.86% | 5.53% | 8.45% | 5.38% | 4.77% | 0.8% | 6.65% | 4.56% | 2.85% | 3.06% | 4.77% | 3.7% | 3.14% | 7.36%
